GRIN3A LBD mod = binders of NR3A ligand-binding domain, primary screen, biophysical, differential scanning fluorimetry, uHTS. NR3A LBD differential scanning fluorimetry, Tm shift; 0% = protein alone, 100% = glycine-bound protein. Tm shift relative to glycine control, % at 25 µM. hit rate 2.5% among 340,000;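 active = melting temperature shift of at least 10% of the positive control shift, at one fixed dose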
proKLK7 act = proKLK7 zymogen activators, primary screen, biochemical, fluorescence intensity; AID 652039, 2013; activation, % at 7 µM; hit rate 0.9% among 370,000; purified proKLK7, EDANS-DABCYL substrate fluorescence; 100% is mature enzyme control, 0% vehicle; Kallikrein-7 (Homo sapiens), P49862;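 active = activation above the mean of all tested compounds plus 3 SD, computed per campaign excluding outliers beyond control limits, cut at about 13% in these data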
ADAM17 inh = ADAM17 inhibitors, primary screen, biochemical, QFRET; Disintegrin and metalloproteinase domain-containing protein 17 (Homo sapiens), P78536; recombinant ADAM17, EDANS/DABCYL FRET peptide cleavage; inhibition, % at 6.95 µM; hit rate 0.83% among 370,000; AID 720648, 2013;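 active = inhibition above the mean of compounds lying between control limits plus 3 SD, set per campaign, cut at about 8.5% in these data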;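 note: 0% = DMSO-only wells as the low control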
Target sequence (P78536 215-824 limits assumed): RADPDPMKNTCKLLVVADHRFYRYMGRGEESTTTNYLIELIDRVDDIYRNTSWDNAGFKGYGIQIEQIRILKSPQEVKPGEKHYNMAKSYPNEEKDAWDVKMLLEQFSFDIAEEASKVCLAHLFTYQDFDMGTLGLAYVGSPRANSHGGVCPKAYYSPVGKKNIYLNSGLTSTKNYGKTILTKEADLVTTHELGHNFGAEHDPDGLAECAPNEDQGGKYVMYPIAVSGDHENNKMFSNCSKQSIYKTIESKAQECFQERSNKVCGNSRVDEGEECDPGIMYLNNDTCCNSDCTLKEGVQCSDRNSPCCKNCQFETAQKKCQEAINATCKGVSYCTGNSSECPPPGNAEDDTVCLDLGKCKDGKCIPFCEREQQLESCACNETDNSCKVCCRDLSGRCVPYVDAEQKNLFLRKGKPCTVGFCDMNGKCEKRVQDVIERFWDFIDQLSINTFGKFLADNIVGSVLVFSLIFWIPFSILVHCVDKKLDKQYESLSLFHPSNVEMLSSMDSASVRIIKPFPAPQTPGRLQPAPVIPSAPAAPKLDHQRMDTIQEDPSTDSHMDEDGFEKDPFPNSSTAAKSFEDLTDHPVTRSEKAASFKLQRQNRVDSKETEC
ADAM10 inh = human ADAM10 inhibitors, primary screen, biochemical, QFRET, HTS. inhibition, % at 7 µM. AID 720582, 2013. recombinant ADAM10, EDANS/DABCYL FRET peptide cleavage, 3 h. Disintegrin and metalloproteinase domain-containing protein 10 (Homo sapiens), O14672. hit rate 0.62% among 370,000;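 active = inhibition above a per-campaign cutoff equal to the mean of compounds falling between control-based bounds plus 3 SD, cut at about 20% in these data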;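 note: 0% = DMSO wells while the 100% control is not disclosed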
FAS TE block = FAS thioesterase domain inhibitors, primary screen, biochemical, fluorescence intensity, uHTS; Fatty acid synthase (Homo sapiens), P49327; recombinant FAS-TE, OMFH fluorogenic substrate, fluorescence endpoint; inhibition, % at 15 µM; hit rate 0.67% among 360,000; AID 602261, 2012;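 active = compounds whose normalised, plate-corrected inhibition of enzyme fluorescence in the single-dose primary screen is 50% or more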;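 note: 0% = DMSO with enzyme and 100% = substrate without enzyme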
proKLK7 act conf = proKLK7 zymogen activators, confirmation, biochemical, fluorescence intensity, triplicate. activation, % at 7 µM. purified proKLK7, EDANS-DABCYL substrate fluorescence; scaled: vehicle 0, mature enzyme 100. shares compounds with proKLK7 act. hit rate 68% among 3,200. AID 686949, 2013;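 active = activation, as change over the incubation, above the mean of all tested compounds plus 3 SD, cut at about 13% in these data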
EDANS-DABCYL int = EDANS-DABCYL substrate optical interference, artefact control for kallikrein-7 zymogen activator project, biochemical, fluorescence intensity, high throughput | shares compounds with proKLK7 act | no enzyme, 4 h; solvent 0%, active enzyme control 100% | activation, % at 7 µM | hit rate 80% among 3,200 | AID 686952, 2013;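 active = activation above the all-compound mean plus 3 SD, ignoring values outside control-based bounds, cut at about 4.8% in these data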;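 note: value is the 4 h activation minus the activation read at time zero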
K7 EDANS ctr = optically interferes with EDANS-DABCYL fluorescence, kallikrein-7 activator counter-screen | EC50, µM | shares compounds with proKLK7 act | AID 720493 | EDANS-DABCYL peptide fluorescence interference, no enzyme | hit rate 20% among 250;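 active = compounds that raise the fluorescence signal in this interference counterscreen, with EC50 at or below 10 µM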;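 note: intact quenched peptide substrate alone read at 355 nm excitation and 520 nm emission; signal is fluorescence gain from T0 to T4 after four hours at room temperature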
Numbers without * were called inactive; i = inactive; . = not tested or not shown. Sampled rows, rich in hits. Any-hit rate of the full collection: about 4.6%.

SMILES	GRIN3A LBD mod	proKLK7 act	ADAM17 inh	ADAM10 inh	FAS TE block	proKLK7 act conf	EDANS-DABCYL int	others
CCC(CC)CC1CN2CCc3cc(OC)c(OC)cc3C2CC1(O)CC (stereo unspecified)	.	30*	-77	-339	-5	20*	17*	K7 EDANS ctr=>70
Brc1ccc(C2C3=C(Nc4ncnn42)c2ccccc2OC3c2ccncc2)cc1 (stereo unspecified)	-3	-20	-78	-308	15	.	.
COc1cccc(CC(=O)Nc2ccc3c(c2)OC2(CCCC2)O3)c1	-6	0	-2	7	14	.	.
Cc1ccc(OCC(=O)Nc2ccc3c(c2)OCO3)cc1C	0	0	2	3	2	.	.
COc1ccc(Oc2cccc3c2S(=O)(=O)N(C2CC2)C[C@@H](COCc2ccccc2)O3)cc1	.	0	2	3	.	.	.
Cc1cc(=O)oc2cc(NC(=O)c3ccccc3C(=O)O)ccc12	1	54*	i	i	-4	14*	16*
C/C(=N\NC(=O)c1c[nH]c2ccccc12)c1ccc2c(c1)OCO2	7	1	0	1	5	.	.
COC(=O)[C@]12C[C@H](CC(=O)NCC34CC5CC(CC(C5)C3)C4)C(=O)N(CCC3=CCCCC3)C1=C[C@H](COCc1ccccc1)O[C@@H]2C	.	1	-2	3	.	.	.
C[C@@H]1CN(c2ccc(N3CCNC[C@@H]3C)cc2C#N)C[C@H](C)O1	.	0	-6	-35	.	.	.
CC(=O)c1cc2c(cc1NS(=O)(=O)c1ccccc1Br)OCO2	3	41*	-4	7	26	15*	5.3*	K7 EDANS ctr=>70
CCN(CC)CCn1cnc2c([nH]c3cccc(OC)c32)c1=O	-2	67*	-364	i	-4	28*	31*
CCOc1ccc(NC(=O)c2ccc(NC(=O)c3cn4c5c(c(N6CCN(C)CC6)c(F)cc5c3=O)OCC4C)cc2)cc1 (stereo unspecified)	2	43*	-47	-205	-9	10	8.4*
CCCCc1cc(=O)oc2cc(O)cc(O)c12	-5	78*	i	i	0	70*	70*
CN(C(=O)C(C)(C)C)[C@H]1C[C@H]2c3[nH]c4ccccc4c3CCN2C(=O)[C@H]1CO	.	27*	-403	i	-37	9	9.6*
CCCCc1c(-c2ccccc2OC)ncn1Cc1c(F)cccc1F	.	-1	-4	-5	.	.	.
COc1cc2c(cc1OC)CN(Cc1cc(=O)oc3cc(C)c(Cl)cc13)CC2	-4	15*	-31	-90	18	-8	-6
Cc1ccc(-c2c(NC(=O)c3ccc(F)cc3)nc3ncccn23)cc1	.	9	-89	-301	.	.	.
OCCCc1nc2n(n1)C(c1ccccc1)C=C(c1ccc(F)cc1)N2 (stereo unspecified)	0	23*	-113	-340	-11	38*	74*
CCOc1ccc(/C(O)=C2/C(=O)C(=O)N(c3ccccn3)C2c2ccc(F)cc2)c(C)c1 (stereo unspecified)	1	14*	-6	1	0	19*	20*
O=C(COC(=O)c1cc(Br)ccc1O)NNC(=O)c1cccs1	1	25*	-4	-12	-2	21*	24*
Cc1ccccc1CN1CCCCC(NC(=O)c2ccccc2C(F)(F)F)C1=O (stereo unspecified)	.	0	-4	-4	.	.	.
CCOc1ccc(CCNC(=O)c2cc(-c3ccccc3)c(N3CCOCC3)s2)cc1OC	.	0	-2	1	.	.	.
COC(=O)C1=CNC=C(C(=O)OC)C1c1ccc(Cl)cc1	1	14*	i	i	-4	81*	80*
c1ccc2c(c1)NC1(CCCCCC1)n1c-2nc2ccccc21	-11	52*	i	i	-4	3	3
Cc1ccc(C2NC(=O)c3n[nH]c(C(C)C)c32)cc1 (stereo unspecified)	.	0	3	-1	.	.	.
SMILES	GRIN3A LBD mod	proKLK7 act	ADAM17 inh	ADAM10 inh	FAS TE block	proKLK7 act conf	EDANS-DABCYL int	others
COC(=O)c1cc(-c2ccccc2)c(=O)n2c1CCC2	.	0	-4	-14	.	.	.
N#Cc1c(-c2cccnc2)c2c([nH]c1=O)-c1ccccc1OC2	-1	72*	i	i	-6	66*	71*
COc1ccc(N=c2oc3cc(O)ccc3cc2C(=O)NCC2CCCO2)cc1 (stereo unspecified)	2	16*	i	i	-5	8	11*
CCC1(O)C(=O)OCc2c1cc1n(c2=O)Cc2cc3c(N)cccc3nc2-1 (stereo unspecified)	-1	23*	-8	-43	-5	64*	67*
O=C(Nc1nc2ccccc2[nH]1)c1cc2ccccc2o1	-1	16*	-30	-62	-4	44*	44*
COc1ccc(-c2nnc(N(C)C(=O)C3CCOC3)s2)cc1 (stereo unspecified)	0	1	-5	-4	-3	.	.
Cc1cc(=O)oc2c3c(cc(OCC(=O)NCCN4CCOCC4)c12)OC(C)(C)CC3	0	34*	i	i	-2	57*	70*
CCCc1cc(=O)oc2c3c(cc(OCC(=O)NCCCn4ccnc4)c12)OC(C)(C)CC3	-1	17*	i	i	-5	-37	-40
O=C(Cc1ccc(Cl)c(Cl)c1)Nc1ccc(S(=O)(=O)Nc2ccon2)cc1	.	-1	-7	-5	.	.	.
O=C(COC(=O)c1ccccc1)Nc1ccccc1Br	-3	0	0	11	-4	.	.
Cc1ccccc1N1CCN(S(=O)(=O)c2ccc3c(c2)oc(=O)n3C)CC1	.	0	4	8	.	.	.
Cc1ccccc1N1C(=O)c2cccc3c(N(C)CCO)ccc(c23)C1=O	0	13*	-42	-128	-89	9	10*
